Results: PubChem BioAssay (NCI)
This is part of a sample that, as a whole, favours compounds with a hit. Of some 83,000 tested, about 20% had one in any assay.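 Testing used 96-well plates and a 48-hour single-concentration exposure. Example: -40 means 40% of the starting cells died.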 Unmarked numbers belong to inactive results. The source made the active and inactive calls. How the source made its calls: active means growth percent below 10; inactive means the rest.

How the values were obtained:
Assay in all cases: NCI-60 one-dose screen, 48 h (100 = growth as untreated, 0 = no growth, -100 = all killed)
[1] = system: RPMI-8226 leukemia; settings: 10 µM unless noted
[2] = system: OVCAR-8 ovarian; settings: 10 µM unless noted
[3] = system: OVCAR-5 ovarian; settings: 10 µM unless noted
[4] = system: OVCAR-4 ovarian; settings: 10 µM unless noted
[5] = system: SK-OV-3 ovarian; settings: 10 µM unless noted
[6] = system: IGROV1 ovarian; settings: 10 µM unless noted
[7] = system: OVCAR-3 ovarian; settings: 10 µM unless noted
[8] = system: HS 578T breast; settings: 10 µM
[9] = system: NCI/ADR-RES ovarian; settings: 10 µM unless noted
[10] = system: T-47D breast; settings: 10 µM unless noted
[11] = system: BT-549 breast; settings: 10 µM unless noted
[12] = system: MDA-MB-435 melanoma; settings: 10 µM unless noted
[13] = system: SW-620 colon; settings: 10 µM unless noted
[14] = system: MCF7 breast; settings: 10 µM unless noted
[15] = system: HCT-116 colon; settings: 10 µM unless noted
[16] = system: HCC-2998 colon; settings: 10 µM unless noted
[17] = system: KM12 colon; settings: 10 µM unless noted
[18] = system: SR leukemia; settings: 10 µM unless noted

Row | Compound | growth [1] | growth [2] | growth [3] | growth [4] | growth [5] | growth [6] | growth [7] | growth [8] | growth [9] | growth [10] | growth [11] | growth [12] | growth [13] | growth [14] | growth [15] | growth [16] | growth [17] | growth [18]
1 | Clc1cc(Br)ccc1-c1ccc(CNCC2CCNCC2)o1 | 43.8% | 33.6% | 84.8% | -40.7% (active) | 67.2% | 53.8% | 14% | 62.4% | 54.7% | 43.8% | 77.9% | 52.9% | 24.5% | 39.7% | 40.9% | 88.2% | 53.9% | –
2 | CN1CCN(Cc2ccc(NC(=O)c3cncc(C#Cc4ccc(N)nc4)c3)cc2C(F)(F)F)CC1 | 1.97% (active) | 20.1% | – | -8.78% (active) | – | -18.2% (active) | 27.2% | -21.9% (active) | 25.6% | 8.16% (active) | 18.7% | 9.96% (active) | -15.3% (active) | 19.9% | 1.86% (active) | 29.8% | 5.75% (active) | 1.34% (active)
3 | Cc1cc(C)c(C#N)c(SCC(=O)c2sc3c(C#N)c(C)cc(C)[n+]3c2[O-])n1 | 43.1% | 20.4% | 41.6% | 66.9% | 14.7% | 9.29% (active) | -15.9% (active) | 21.8% | 12% | 38.1% | 30.4% | -59.2% (active) | 20.3% | 13.4% | 16.8% | 15.8% | 16.4% | –
4 | COc1cc(C)c2c(=O)c3c(oc2c1)C(=O)c1c(O)c(OC)cc(O)c1C3=O | -8.23% (active) | – | -4.74% (active) | 1.77% (active) | – | – | 5% (active) | 35% | 5.56% (active) | 0.298% (active) | 11.7% | 16.3% | 16.9% | 7.86% (active) | 7.58% (active) | 1.73% (active) | 14.6% | 15.7%
5 | CNCc1cccc2c1OCCOCCOCCC(C)S(=O)(=O)c1ccc(cc1)-c1cnc(N)c(n1)C(=O)N2 (configuration not stated) | 54.8% | 2.48% (active) | 115% | 75.5% | 23.2% | 28.2% | 25.7% | 0.126% (active) | 91.6% | 32.8% | 43.9% | 42.8% | 27.6% | 37.9% | -2.15% (active) | 79% | 47.5% | –
6 | CC[C@H](Nc1nc(N)nc(N)c1Cl)c1nc2cccc(NCc3ccc(C(=O)NO)cc3)c2c(=O)n1-c1ccccc1 | 3.83% (active) | -29.1% (active) | 21.9% | 5.36% (active) | -14.4% (active) | -46.6% (active) | -22.1% (active) | 20.9% | 81.8% | 6.8% (active) | 37.4% | -51.2% (active) | 19.9% | 13% | -63.6% (active) | -14.4% (active) | -38.3% (active) | –
7 | CN(CCO)c1ccc(N2Cc3ccccc3OC3=C2C(=O)c2c(O)ccc(O)c2C3=O)cn1 | -16.2% (active) | 1.86% (active) | -59.8% (active) | -97.5% (active) | -3.73% (active) | -72.7% (active) | -99.7% (active) | 28.4% | -2.37% (active) | -42.7% (active) | -73.2% (active) | -84% (active) | -51.7% (active) | -34.9% (active) | -85.6% (active) | -84.2% (active) | -78% (active) | –
8 | O=c1cc(-c2ccc3c(c2)OCCO3)oc2cc(Cl)ccc12 | 28.8% | 13.5% | 32.8% | -12.5% (active) | 2.04% (active) | -9.4% (active) | -40.2% (active) | 41.2% | 38.2% | 1.86% (active) | 81.4% | 7.43% (active) | 28.6% | 77.8% | -1.49% (active) | 66.2% | 21.3% | –
9 | Oc1ccc(CCCCCCc2ccc(O)cc2)cc1 | 64.7% | 44.1% | 86.1% | 50% | 71.5% | 60.4% | 83.1% | 103% | 33.3% | 65% | 50.3% | 71.4% | 58.1% | 35.9% | 66.8% | 92.3% | 59% | –
10 | COc1ccc(Nc2ncccc2C(=O)NCc2cn(Cc3cc(OC)cc(OC)c3)nn2)cc1 | 99.8% | 97.6% | 106% | 98% | 98.7% | 113% | 96.5% | 86.2% | 89.7% | 93.6% | 98.4% | 106% | 105% | 104% | 94.8% | 103% | 102% | –
11 | NC(=O)c1noc(C(=O)c2ccccc2)c1N | 99.4% | 97.3% | 100% | 89.4% | 107% | 90.4% | 96.9% | 112% | 112% | 100% | 98.2% | 95.6% | 101% | 97.3% | 85.4% | 119% | 98.7% | –
12 | CC(C)=CCC[C@H](C)c1ccc(C)c2c1OCN(CCO)C2 | 83.2% | 86.3% | 83.7% | 79% | 105% | 66.7% | 86.1% | 75.6% | 73.5% | 70% | 95.8% | 101% | 100% | 83.9% | 71.8% | 84.4% | 103% | –
13 | COc1cccc2nc(Nc3cccc(NC(=O)c4cc(N5CCOCC5)cc(C(F)(F)F)c4)c3)ccc12 | 31.9% | 52.2% | 97.5% | 61.9% | 88.9% | 40.4% | 78% | 67% | 59.7% | 42.4% | 78.6% | 55.3% | 95.8% | 45.2% | 41.9% | 76.9% | 52.3% | –
14 | COc1cc(CN2CCO[C@H](COc3cccc(F)c3)C2)ccc1Cl | 30.4% | 22.2% | 47.8% | 9.51% (active) | 34.5% | 67.3% | 49.4% | 51.7% | 26% | 28.2% | 50.2% | 29.2% | 47.4% | 26.7% | 27.1% | 49.3% | 69% | –
15 | C=CCN(CCOC(=O)c1ccc([N+](=O)[O-])cc1)CCOC(=O)c1ccc([N+](=O)[O-])cc1 | 94.3% | 98.7% | 102% | 99.5% | 99.2% | 88.1% | 104% | 101% | 96.8% | 90.5% | 100% | 107% | 100% | 96.3% | 96.2% | 105% | 103% | –
16 | Fc1ccc(-c2ccnc3nc(-c4ccncc4)nn23)cc1 | 98.5% | 96.5% | 100% | 109% | 104% | 104% | 105% | 113% | 106% | 90.1% | 93.8% | 107% | 30.3% | 86.1% | 95.1% | – | 99.8% | –
17 | CC1=NC(c2ccc(Cl)cc2)C2=C(N1)/C(=C/c1ccc(Cl)cc1)CCC2 (configuration not stated) | -1.96% (active) | 79% | 114% | 83.6% | 109% | 98.8% | 104% | 97.9% | 98% | 82.5% | 66% | 22.4% | 82.1% | 31.3% | -39.9% (active) | 41.5% | 38% | –
18 | CC1=C(C(=O)Nc2ccc(F)cc2)C(c2ccc(Cl)cc2)C2=C(CC(C)(C)CC2=O)N1 (configuration not stated) | 70% | 89.1% | 93.5% | 77.6% | 101% | 89.6% | 89.9% | 80.4% | 87.9% | 82.6% | 99.9% | 91.6% | 94.6% | 80.1% | 86.9% | 99.6% | 92.6% | –
